Screening data as filed in PubChem.
In the library only some 5.2% were active in any assay of this set; here they are far more common.
APOBEC3G inh = blocks human APOBEC3G single-stranded DNA deamination. Q9HC16. recombinant A3G, ssDNA deamination FAM/TAMRA fluorescence. inhibition, % at 20 µM. 330,000 compounds, 0.28% hits. AID 493012;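 active = inhibition of at least 40% at 20 µM, with no more than 30% in the related APOBEC3A deaminase screen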;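 note: plate controls were DMSO wells with A3G for no effect and wells lacking A3G enzyme for full effect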
Target sequence (Q9HC16 whole entry, looked up): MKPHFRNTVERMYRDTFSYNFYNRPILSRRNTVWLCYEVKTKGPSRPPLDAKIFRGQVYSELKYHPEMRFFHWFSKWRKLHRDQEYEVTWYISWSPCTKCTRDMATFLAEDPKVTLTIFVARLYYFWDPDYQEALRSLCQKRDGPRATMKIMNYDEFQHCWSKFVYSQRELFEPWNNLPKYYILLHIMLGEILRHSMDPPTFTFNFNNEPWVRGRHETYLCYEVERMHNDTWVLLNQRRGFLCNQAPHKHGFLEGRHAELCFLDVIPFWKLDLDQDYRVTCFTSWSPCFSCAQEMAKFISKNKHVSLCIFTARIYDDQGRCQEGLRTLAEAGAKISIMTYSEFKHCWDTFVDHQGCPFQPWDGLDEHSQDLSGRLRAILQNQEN
CendR NRP1 mod = alters CendR peptide binding to human NRP-1. 360,000 compounds, 0.85% hits. inhibition, % at 25 µM. O14786. FAM-RPARPAR peptide binding to NRP-1, fluorescence polarization;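 active = inhibition or corrected inhibition above about 18%, plus a signal ratio from 0.5 to 1.5, limit read from the data, passing the limit was not always enough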
A3A deaminase = blocks human APOBEC3A ssDNA deamination; P31941; recombinant A3A, FAM/TAMRA ssDNA deamination fluorescence; inhibition, % at 20 µM; 330,000 compounds, 0.41% hits; AID 493011;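 active = at least 40% inhibition at 20 µM here, with at most 30% in a related deaminase screen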;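 note: plate controls were A3A with DMSO for no effect and wells lacking A3A enzyme for full effect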
ALR H2O2 inh = blocks human ALR sulfhydryl oxidase activity; purified ALR, DTT oxidation, H2O2 HRP-luminol luminescence; inhibition, % (test concentration not listed); 290,000 compounds, 3.8% hits; AID 485317;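 active = mean replicate inhibition above about 79%, with every replicate also reaching it, limit read from the data; inconclusive = only one of the two criteria met; inactive = mean below limit and not every replicate reaching it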
Target sequence (P55789 whole entry, looked up): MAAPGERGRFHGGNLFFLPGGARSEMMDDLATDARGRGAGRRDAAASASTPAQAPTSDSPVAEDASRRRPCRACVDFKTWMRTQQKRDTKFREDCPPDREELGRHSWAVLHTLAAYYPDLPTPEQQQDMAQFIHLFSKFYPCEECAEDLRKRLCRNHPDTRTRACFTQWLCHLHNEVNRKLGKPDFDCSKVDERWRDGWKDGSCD
M18AAP inhibitor = blocks P. falciparum M18 aspartyl aminopeptidase; recombinant PfM18AAP, H-Glu-NHMec fluorogenic cleavage; inhibition, % at 7.35 µM; 290,000 compounds, 1.2% hits; AID 1822;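 active = inhibition above the campaign mean inhibition over all tested compounds plus 3 SD, cut at about 28% in these data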;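 note: 0% = plate median of test compound wells and 100% = 2 mM ZnCl2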
CR mimetic SO = lowers age-related superoxide in aged yeast cells. S. cerevisiae aged cells, superoxide DHE fluorescence; stronger effect = lower value. superoxide response (% of plate mean), % at 10 µM. 330,000 compounds, 0.18% hits. AID 2690;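 active = superoxide response under a set limit, about three screen SD below normal, cut at about 65% in these data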;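 note: yeast aged for seven days with compound at 30 °C before DHE staining; 100% = average MFI of all compound-treated wells on the plate with controls excluded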
* marks the source's active call; other numbers are inactive results; ? = inconclusive; . = not tested or not shown.

SMILES | APOBEC3G inh | CendR NRP1 mod | A3A deaminase | ALR H2O2 inh | M18AAP inhibitor | CR mimetic SO
CCCOC(=O)c1c(NC(=O)CCC(=O)O)sc2c1CCCCC2 | 0 | 1 | 2 | 89* | 8 | 96
CCC(=O)Nc1c(C(=O)Nc2ccc3c(c2)OCCO3)oc2ccccc12 | -4 | -13 | -5 | -6 | 6 | 109
Cc1c(NC(=O)c2cccc(NC(=O)Cc3ccccc3F)c2)c(=O)n(-c2ccccc2)n1C | -8 | -4 | -3 | 4 | . | 111
CCc1nn2cc(C(=O)c3ccccc3O)cnc2c1-c1ccc(F)cc1 | 0 | -2 | 1 | 0 | -4 | 100
CC(C)C[C@H](NC(=O)N1CC(=O)Nc2ccccc21)C(=O)N[C@H](C(=O)O)c1ccccc1 | . | 3 | . | . | 13 | 85
O=C1NC(Cc2ccccc2)C(=O)N1Cc1ccccc1 (stereo not drawn) | . | -2 | . | . | . | .
Cn1c(SCC(=O)c2ccccc2)nnc1-c1cnccn1 | -5 | -1 | 1 | 97* | 1 | 93
COC(=O)C1=C(C)N(CCCC(=O)O)C(=O)NC1c1ccc(-c2ccccc2)cc1 (stereo not drawn) | -2 | 30* | -5 | 7 | -4 | 87
CCOC(=O)N1CCC(n2c(SCC(=O)NCCC3=CCCCC3)nc3ccccc3c2=O)CC1 | -6 | -8 | -2 | 0 | 8 | 103
O=C(O)c1ccccc1Nc1cc(Cl)c2nonc2c1[N+](=O)[O-] | -4 | 1 | -1 | 55 | -35 | 113
Nc1ccc(CCC(=O)N2CCCC2)cc1 | -7 | 2 | -3 | 13 | -2 | 103
O=C(CSc1nccc(=O)[nH]1)Nc1ccc(F)c(Cl)c1 | -1 | 2 | 0 | 100* | 6 | 103
O=C1CCCC2=C1Sc1ccc(Cl)cc1N2 | -8 | 138 | -4 | . | 30* | 89
O=C(CSc1nc2[nH]c(=O)cc(O)c2s1)Nc1ccc(Br)cc1 | -4 | 2 | 2 | 82* | . | 78
COc1cccc(Oc2cn[nH]c2-c2ccc(O)cc2O)c1 | -1 | 3 | 0 | 80* | 10 | 96
COC1=C/C(=C/c2c(O)c(C#N)c3ccccn23)C=CC1=O | -1 | -6 | 5 | 91* | 11 | 117
O=[N+]([O-])c1ccc(/C=C/c2ccncc2)cc1 | . | 1 | . | -22 | 2 | 62*
CC(Nc1ccc(Cl)c(Cl)c1)C(=O)NN (stereo not drawn) | -5 | -5 | -3 | 5 | -9 | 92
C[C@]12C[C@H](O)[C@@H]3c4ccc(O)cc4CCC3[C@@H]1CCC2=O (stereo partly drawn) | -1 | 11 | 0 | . | -3 | 103
Cc1ccc2nc(-c3ccc(Cl)cc3)c(Cc3cccc(Cl)c3)n2c1 | . | -14 | . | . | . | .
COc1cccc(CNC(=O)C2CCCN2S(=O)(=O)c2ccc3c(c2)C(C)(C)C(=O)N3C)c1 (stereo not drawn) | -2 | -9 | -2 | -4 | -7 | 87
CCN(CC)c1ccc(NC(=O)CN2CCN(c3ccccc3F)CC2)cc1 | -6 | -3 | -1 | 99* | 2 | 94
CNC(=S)Nc1ccc2[nH]c(=O)[nH]c2c1 | -6 | -5 | 0 | 52 | 1 | 105
CC(=O)NC(c1ccc(Cl)cc1)c1c(O)ccc2ccc(O)cc12 (stereo not drawn) | -4 | -6 | -4 | 96* | -7 | 112
Cc1cc(C)c(S(=O)(=O)Nc2ccc(N3CCOCC3)cc2)c(C)c1 | -1 | -2 | -1 | 86* | 5 | 104
SMILES | APOBEC3G inh | CendR NRP1 mod | A3A deaminase | ALR H2O2 inh | M18AAP inhibitor | CR mimetic SO
O=C1ON=C(c2cccc([N+](=O)[O-])c2)/C1=C/c1ccc(O)cc1 | 1 | -32 | 5 | 61 | -9 | 106
CCN(CCCNC(=O)CN(C)S(=O)(=O)c1ccc2c(c1)CCC(=O)N2)c1cccc(C)c1 | -7 | -10 | -5 | 96* | 7 | 88
O=c1c(Cc2ccccc2O)c(O)nc2n1CCCS2 | 0 | 4 | -1 | 4 | -3 | 76
CCOc1cc(/C=C(/C#N)C(=O)Nc2ccc(O)cc2)cc(Br)c1O | -4 | -243 | -5 | 99* | -4 | 95
CN1CCN(c2ccc(NC(=S)NC(=O)/C=C/c3ccco3)cc2)CC1 | 6 | 4 | 2 | 81* | 12 | 100
C=C1CCN([C@@H](CC(C)C)C(=O)NCCC(C)C)S(=O)(=O)c2ccccc21 | -14 | 24* | -3 | -20 | . | 109
COc1cc(/C(C)=N\NC(=O)CSc2nc3ccccc3n2C)ccc1O | -4 | -6 | -1 | 99* | 10 | 94
O=C(c1ccc(Cl)cc1)c1ccccc1C(=O)N1CCOCC1 | -6 | -1 | -3 | -7 | -1 | 95
COc1cccc2c(=O)n(CC(=O)N3CCCc4ccccc43)ccc12 | -3 | 3 | 0 | . | 2 | 72
Cc1c(NC(C)c2ccccc2O)c(=O)n(-c2ccccc2)n1C (stereo not drawn) | -15 | 2 | -9 | 54 | -19 | 122
COCCn1c(SCC(=O)NC2CCCCC2C)nnc1-c1ccncc1 (stereo not drawn) | 0 | 0 | 2 | -1 | 2 | 94
CCc1ccccc1NS(=O)(=O)c1ccc2c(c1)NC(=O)CC(=O)N2 | 2 | -7 | 2 | -10 | 2 | 95
COc1ccc(/C=C/C(=O)NCc2ccc3c(c2)OCO3)cc1OC | -4 | 10 | 6 | -3 | . | 97
CN1CCN(C2OC(=O)c3ccccc32)CC1 (stereo not drawn) | 1 | -4 | 0 | . | 1 | 82
CCC(=NNC(=O)c1cccc(S(=O)(=O)N2CCOCC2)c1)c1ccccc1 | -1 | 8 | 1 | 0 | . | 94
CCN(CC)c1ccc(C=Nc2ccccc2)c(O)c1 | -5 | -15 | -8 | 22 | 3 | 105
Cc1snc(SCC(=O)c2ccc(F)cc2)c1C#N | -5 | -3 | -3 | -5 | -2 | 96
CCc1ccc(C2CC(=O)N(c3cccc(F)c3)C3=C2C(=O)OC3)cc1 (stereo not drawn) | -4 | 27* | -6 | -9 | -2 | 108
CCc1c(C)nc2ncnn2c1N1CCCC(C(=O)NCc2ccc3c(c2)OCO3)C1 (stereo not drawn) | 3 | -4 | 3 | -15 | -2 | 95
COc1ccc(/C=N\NC(=O)c2ccc(=O)[nH]n2)cc1O | -7 | -1 | 2 | 100* | 15 | 104
C/C(=C\C(=O)c1ccc(Cl)cc1)NCc1ccc2c(c1)OCO2 | 0 | 4 | 3 | -1 | -7 | 103
O=c1c2cc(N3CCOCC3)ccc2[nH]c(=S)n1Cc1ccccc1Cl | -6 | -10 | -2 | 0 | 2 | 102
COc1cc(/C=C2\SC(=O)NC2=O)ccc1Oc1ccc([N+](=O)[O-])cc1[N+](=O)[O-] | -3 | -28 | -2 | 98* | 13 | 96
O=C(CSc1nnnn1-c1ccccc1)c1ccco1 | -2 | 13 | 0 | 31 | 4 | 109
